This is an account of results in PubChem BioAssay (Tox21).

Where “and” joins values, the source holds several entries; their conditions need not be identical. Equal values may be shown once. Records with an inconclusive call do not appear. Calls of active or inactive are those of the source. Calls come from the whole dose curve; as a rule, active = well fitted inhibition curve with a large enough effect in the repeat runs; inconclusive = weak or mixed curves; inactive = no such curve, though single readings can be large or run the other way.
Potency is the fitted concentration of half-maximal effect.

The nature of this assay: qHTS assay to identify small molecule antagonists of the thyroid receptor (TR) signaling pathway (AID 743065). Note: nearly all actives have a fitted effect of over 55% in size. The note with it: GH3.TRE-Luc, T3-stimulated luciferase inhibition, 23.5 h; series mostly up to 70.3 µM. The text has this: U.S. Tox21 Program National Center for Advancing Translational Sciences [NCATS] NIH Chemical Genomics Center [NCGC] U.S. Environmental Protection Agency [EPA] National Institutes of Environmental Health Sciences [NIEHS] National Toxicology Program [NTP] U.S. Food and Drug Administration [FDA] Tox21 Assay Overview: Thyroid receptor (TR), a nuclear hormone receptor, plays an important role in development, proliferation, differentiation, metabolism, brain function, and cardiovascular system. […] To profile the Tox21 10K compound library in TR signaling, a cell-based GH3-TRE-Luc assay (GH3.TRE-Luc cell line, developed by the laboratory of Dr. Albertinka J. Murk, Wageningen University) was used to measure the inhibition of TR. GH3 (rat pituitary tumor) cells stably expressing a TR activity sensor consisting of two TR response elements and a luciferase reporter gene.
Tox21 Assay Protocol Summary: GH3.TRE-Luc cells were dispensed at 1500 cells/4 uL/well into 1536-well white solid bottom plates using a Multidrop Combi dispenser (Thermo Fisher Scientific Inc., Waltham, MA). After the assay plates were incubated at 37 C for 4 hours, 23 nL of library compound or DMSO controls was transferred to the assay plates by a pintool station (Kalypsys, San Diego, CA), followed by addition of 1 ul of T3 (1 nM, final concentration in the wells) to stimulate TR transactivation. The assay plates were incubated at 37 C for 23.5 h, and then 1 uL of CellTiter-Fluor reagent (Promega, Madision, WI) of measuring cytotoxicity was added to each well using a Bioraptr Flying Reagent Dispenser (FRD) workstation (Beckman Coulter, Indianapolis, IN, USA). The plates were incubated at 37 C and 5% CO2 for additional 30 min, and fluorescence intensity was measured by a ViewLux plate reader (PerkinElmer, Shelton, CT). For measuring luciferase reporter gene activity, 4 uL of ONE-Glo Luciferase Assay reagent (Promega) was added to each well using a Bioraptr FRD (Beckman Coulter), followed by 30 min incubation at room temperature. The luminescence intensity of plates was recorded by a ViewLux plate reader (PerkinElmer, Shelton, CT).
In general terms: Quantitative high-throughput screening tests each substance at several concentrations.
For the molecule `Oc1ccc(C(c2ccc(O)cc2)(C(F)(F)F)C(F)(F)F)cc1`, the Potency was 19.2 µM (active) and 24.3 µM (active).

As for `Cc1ccc(OP(=O)(Oc2ccccc2)Oc2ccccc2)cc1`, the Potency result is “inactive”.

In the case of `COC(=O)N(C(=O)N1CO[C@@]2(C(=O)OC)Cc3cc(Cl)ccc3C2=N1)c1ccc(OC(F)(F)F)cc1`, the Potency was 11.8 µM (active).

For the molecule `C[C@@H]1O[C@@H](O[C@@H]2C=C3CC[C@@H]4[C@H](CC[C@]5(C)[C@@H](c6ccc(=O)oc6)CC[C@]45O)[C@@]3(C)CC2)[C@H](O)[C@H](O)[C@H]1O`, the Potency entry was “inactive”.

For `CC(C)CC(C)Nc1ccc(Nc2ccccc2)cc1` (stereo not given), the Potency was 30.1 µM (active).

As for `CCCCCCCCc1ccc(O)cc1`, the Potency was 30.6 µM (active).

With `Cc1cc(C(F)(C(F)(F)F)C(F)(F)F)ccc1NC(=O)c1cccc(I)c1C(=O)NC(C)(C)CS(C)(=O)=O`, the Potency is 21.8 µM (active).

As to `O=C1c2ccccc2C(=O)C1C(=O)C(c1ccccc1)c1ccc(Cl)cc1` (stereo not given), the Potency was 15.4 µM (active).

`S=C(SSC(=S)N1CCCCC1)N1CCCCC1`: the Potency is 0.237 µM (active).

Consider `Cc1cc(C)c(C2=C(OC(=O)CC(C)(C)C)C3(CCCC3)OC2=O)c(C)c1`, for which the Potency result is “inactive”.

In the case of `N#CNC#N`, the Potency result is “inactive”.

In the case of `CCCCCCCCCC[N+](C)(C)CCCCCCCCCC`, the Potency was 5.96 µM (active) and 9.69 µM (active).

Consider `CCCSP(=O)(OCC)SCCC`, for which the Potency result was “inactive”.

For `CCCCOCN(C(=O)CCl)c1c(CC)cccc1CC`, the Potency is 61.1 µM (active).

On to `CS(=O)(=O)c1ccc(C(=O)C2C(=O)CCCC2=O)c([N+](=O)[O-])c1`, for which the Potency was 69.8 µM (active).

Regarding `[Cd+2].[Cl-].[Cl-]`, the Potency is 27.5 µM (active) and 38.6 µM (active).

As for `C1CCC2CCCCC2C1` (stereo not given), the Potency entry is “inactive”.

Consider `CC(=O)C(Cl)(Cl)Cl`, for which the Potency was 2.35 µM (active).

With `COP(=O)(OC)SCn1c(=O)oc2cc(Cl)cnc21`, the Potency result is “inactive”.

In the case of `CC(C)OC(=O)C(O)(c1ccc(Cl)cc1)c1ccc(Cl)cc1`, the Potency was 61.1 µM (active).

Consider `CC(=O)OC1(c2ccccc2)CCN(CCc2ccccc2)CC1`, for which the Potency was 55.8 µM (active).

For `CCOc1cc(C(C)(C)C)ccc1C1COC(c2c(F)cccc2F)=N1` (stereo not given), the Potency was 16.6 µM (active).

As to `C=CC(=O)OCC(COC(=O)C=C)(COC(=O)C=C)COC(=O)C=C`, the Potency was 1.93 µM (active).

`CC(C)CCCCCCCOP(=O)(Oc1ccccc1)Oc1ccccc1`: the Potency was 30.8 µM (active).

As for `BrC(Br)Br`, the Potency entry is “inactive”.

For `O=C(CCl)Nc1ccccc1`, the Potency is 24.3 µM (active).

Turning to `Clc1ccc(C(c2ccc(Cl)cc2)C(Cl)(Cl)Cl)cc1`, the Potency was 18.8 µM (active) and 30.9 µM (active) and 24.3 µM (active).

`CNC(C)Cc1ccc2c(c1)OCO2` (stereo not given): the Potency result is “inactive”.

In the case of `CC(C)(C)c1cc([N+](=O)[O-])cc(C(C)(C)C)c1O`, the Potency was 6.86 µM (active).

Turning to `CC(C)(C)C(O)/C(=C\c1ccc(Cl)cc1Cl)n1cncn1` (stereo not given), the Potency was 74 µM (active).

As to `CC1(C)CN=C(NN=C(/C=C/c2ccc(C(F)(F)F)cc2)/C=C/c2ccc(C(F)(F)F)cc2)NC1`, the Potency was 12.2 µM (active).

`C=CCC1=C(C)C(OC(=O)C2C(C=C(C)C)C2(C)C)CC1=O` (stereo not given): the Potency was 25.8 µM (active).

As to `O=S(=O)(c1ccc(Cl)cc1)c1ccc(Cl)cc1`, the Potency entry was “inactive”.

As to `BrCBr`, the Potency entry is “inactive”.

Regarding `C[C@@H]1CC[C@@]2(OC1)O[C@H]1[C@@H](O)[C@H]3[C@@H]4CC[C@H]5C[C@@H](O[C@@H]6O[C@H](CO)[C@H](O[C@@H]7O[C@H](CO)[C@@H](O)[C@H](O[C@@H]8OC[C@@H](O)[C@H](O)[C@H]8O)[C@H]7O[C@@H]7O[C@H](CO)[C@@H](O)[C@H](O[C@@H]8O[C@H](CO)[C@@H](O)[C@H](O)[C@H]8O)[C@H]7O)[C@H](O)[C@H]6O)[C@H](O)C[C@]5(C)[C@H]4CC[C@]3(C)[C@H]1[C@@H]2C`, the Potency was 2.58 µM (active).

In the case of `O=C/C(Cl)=C(/Cl)C(=O)O`, the Potency was 68.6 µM (active).

Regarding `O=C(O)c1cc[c]([Hg][Cl])cc1`, the Potency was 6.86 µM (active).

Regarding `ClC1=C(Cl)[C@]2(Cl)[C@H]3[C@H]([C@H]4C=C[C@H]3C4)[C@@]1(Cl)C2(Cl)Cl`, the Potency was 68.6 µM (active).

Consider `CC(C)CCCCCOC(=O)c1ccccc1C(=O)OCCCCCC(C)C`, for which the Potency entry was “inactive”.

`CCOCCOC(C)=O`: the Potency entry was “inactive”.
